POLH inh: blocks human DNA polymerase eta activity; actives 1.2% (n = 390,000); recombinant Pol eta, fluorescent DNA replication assay; Potency, µM (doses to about 114 µM), for the others: top-dose activity change, negative = inhibition, actives largely listed as inhibitors; note: potency is the fitted concentration of half-maximal effect; % is set by controls: 0 for no effect and ±100 for the full control effect
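Pol eta (10 nM) was preincubated with compounds for 15 min at room temperature, after which fluorescent replication substrate (50 nM final) was added to start the reaction. Fluorescence was read kinetically at 0 and 10 min.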
PI5P4K alpha inh: PI5P4K alpha (human) kinase inhibition. P48426. PI5P4Kalpha enzyme, ADP-Glo luminescence, 60 min; hits give low values. max response, %. actives 1.2% (n = 330,000). AID 652105; active = max response of -50% or lower; inconclusive = between -30% and -50%; inactive = -30% or higher; note: value at the top dose of about 77 µM; % is set by controls: 0 for no effect and ±100 for the full control effect
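Human PI5P4Kalpha with substrate in 0.038 M HEPES pH 7.4, 0.28 mM EGTA, 0.1% CHAPS, 5% DMSO; reaction started with 5 microM ATP (final), 60 min at room temperature. ADP formed read by ADP-Glo luminescence.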
PI4K2A inh: blocks human PI4K2A kinase activity; activity change, negative = inhibition, % at 76.9 µM; actives 0.13% (n = 420,000); purified PI4K2A, ADP-Glo luminescence, 1 h; hits give low values; Q9BTU6; in the data active = activity change below about -50%; inconclusive = mostly about -30% to -49%;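 note: -100% = wells without enzyme as full effect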
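In this quantitative HTS, ADP production by PI4K2A was quantified luminescently after 1 h at ambient temperature; 100 microM adenosine served as plate-quality control.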
POLK inh: DNA polymerase kappa (human) inhibition | Q9UBT6 | AID 588579 | Potency, µM (series often up to 107 µM), inactives show at the top dose activity, negative = inhibition, actives largely listed as inhibitors | actives 0.53% (n = 400,000) | purified Pol kappa, fluorescent DNA synthesis assay, 10 min; note: potency is the fitted concentration of half-maximal effect; % is set by controls: 0 for no effect and ±100 for the full control effect
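Kinetic fluorescence readout at 0 and 10 min followed reaction start with substrate at 50 nM final. Beforehand, enzyme (10 nM Pol kappa) stood 15 min with compound at room temperature; buffer-only wells were negative controls.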
Pol iota inh: DNA polymerase iota (human) inhibition. Q9UNA4. actives 1% (n = 390,000). Potency, µM (titrated, usually from 115 µM), inactives show at the highest dose activity, negative = inhibition, usual class: inhibitors. Pol iota fluorescent replication assay, 10 min; note: potency is the fitted concentration of half-maximal effect
Target sequence (Q9UNA4 whole entry, looked up): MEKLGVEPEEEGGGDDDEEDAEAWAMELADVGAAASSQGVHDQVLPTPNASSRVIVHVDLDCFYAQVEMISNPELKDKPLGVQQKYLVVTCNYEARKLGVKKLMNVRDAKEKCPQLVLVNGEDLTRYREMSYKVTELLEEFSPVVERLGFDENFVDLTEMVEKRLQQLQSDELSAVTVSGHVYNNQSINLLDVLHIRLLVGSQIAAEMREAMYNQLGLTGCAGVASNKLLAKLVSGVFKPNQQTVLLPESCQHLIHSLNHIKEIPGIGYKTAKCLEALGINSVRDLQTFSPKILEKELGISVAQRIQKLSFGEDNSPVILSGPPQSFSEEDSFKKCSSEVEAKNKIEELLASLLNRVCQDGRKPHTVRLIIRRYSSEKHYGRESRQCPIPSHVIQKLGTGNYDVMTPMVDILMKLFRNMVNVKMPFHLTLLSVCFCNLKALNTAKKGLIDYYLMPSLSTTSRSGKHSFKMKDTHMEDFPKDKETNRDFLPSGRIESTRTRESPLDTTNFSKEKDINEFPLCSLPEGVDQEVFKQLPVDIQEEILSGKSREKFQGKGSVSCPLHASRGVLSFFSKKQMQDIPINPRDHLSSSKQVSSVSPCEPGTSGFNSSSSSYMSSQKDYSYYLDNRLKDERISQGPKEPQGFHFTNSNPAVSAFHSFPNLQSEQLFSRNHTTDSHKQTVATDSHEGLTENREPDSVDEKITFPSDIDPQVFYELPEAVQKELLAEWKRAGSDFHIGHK
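Fluorescent replication assay read twice, at 0 min and 10 min after adding 50 nM (final) substrate. Enzyme (10 nM) and compounds were first incubated 15 min at room temperature; enzyme-free buffer wells were negative controls.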
Pol beta inh: DNA polymerase beta (human) inhibition; Pol beta primer extension/strand displacement, fluorescence kinetic; actives 1.3% (n = 340,000); Potency, µM (top dose mostly 114 µM), for inactives: at the top dose activity change, negative = inhibition, hits mostly inhibitors; note: potency is the fitted concentration of half-maximal effect; % is set by controls: 0 for no effect and ±100 for the full control effect
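Pol beta (10 nM) was preincubated with compound for 15 min at room temperature. The reaction was then started with 50 nM substrate and read immediately and after a further 10 min at room temperature.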
* hit, by the source's call; ? = inconclusive; . = not tested or not shown; [ ] = another dose, or the depositor's remark. This is a sample that favours compounds with a hit; in the whole collection about 2.8% have one here. Unless noted, calls come from the whole dose curve; as a rule, active = well fitted inhibition curve with a large enough effect; inconclusive = small, poorly fitted or top-dose-only effect, or another doubt; inactive = no such curve, though single readings can be large or run the other way.

SMILES | POLH inh | PI5P4K alpha inh | PI4K2A inh | POLK inh | Pol iota inh | Pol beta inh
Cc1cc(O)c2c(c1)C(=O)c1cccc(O)c1C2=O | . | . | . | ? | . | -1%
CCn1c(C)nc2cc(C(=O)N/N=C/c3ccc(O)c(O)c3O)ccc21 | 5µM* | -74* | -10 | 10µM* | ? | 1.6µM*
C/C=C\C=C/C(=O)Nc1cccc(C2=NOC3(C2)C[C@H](C(N)=O)N(C(=O)CC)C3)c1 (stereo partly drawn) | ? | -4 | -29 | -4% | ? | -2%
O=C(O)c1cc(N=Nc2c(O)ccc3ccccc23)cc(C(=O)O)c1 | 18µM* | ? | -9 | 20µM* | 6% | -4%
O=C(CO)[C@@H](O)[C@H](O)[C@@H](O)CO | . | . | 2 | . | . | .
COc1cc(/C=N/Nc2nnc3c(n2)[nH]c2ccccc23)ccc1O | ? | -2 | -6 | -6% | 40µM* | ?
O=C(Nc1ccc(F)cc1F)c1cccc2c1C(=O)N(C1CCCCC1)C2 | -22% | . | -2 | -39% | ? | 13µM*
CC(=O)N[C@@H](CO)C(=O)N[C@@H](CC(=O)O)C(=O)N[C@@H](CCCCN)C(=O)N1CCC[C@H]1C(=O)O | . | . | 4 | . | . | .
COc1ccc(/C=C2/SC(=S)N(CCC(=O)O)C2=O)cc1 | -9% | . | 4 | -13% | -5%[58.9 µM] | 22%
O=C(O)c1cc(N/N=C/c2ccc3c(c2)OCCO3)ccc1Cl | 25µM* | ? | -3 | ? | ? | ?
O=C(CN1CCN(S(=O)(=O)c2ccc(F)cc2)CC1)c1ccc(O)c(O)c1 | -6% | -4 | -4 | -12% | 51% | -30%
C/C(=N\NC(=O)c1ccc(-c2ccccc2)cc1)c1ccco1 | -1% | -19 | 3 | -6% | 31% | 15%
O=c1oc2ccccc2cc1-c1nc2ccccc2o1 | -7% | . | -10 | -22% | 10% | 1%
N#CC1=C(N)Oc2n[nH]c(-c3cccs3)c2C1c1cccnc1 (stereo not drawn) | -10% | -50* | -3 | 1% | ? | 17%
Cc1ccccc1-n1c(=O)/c(=C\c2ccco2)s/c1=C(/C#N)C(=O)Nc1ccccc1 | -3% | -22 | -1 | -31% | -2% | 12%
CC(C)[C@H](NC(=O)OCc1ccccc1)C(=O)OCC(=O)NCc1ccco1 | 50µM* | ? | -7 | -25% | 16µM* | .
O=C(N/N=C/c1cccs1)c1cc(-c2ccc(Cl)s2)[nH]n1 | ? | -3 | -2 | -26% | ? | 45µM*
Cc1cc(/C=N/NC(=O)c2cccc(N(C)C)c2)c(C)n1-c1cc(C(=O)O)cc(C(=O)O)c1 | 20µM* | ? | -6 | 32µM* | 10µM* | 18µM*
N#CC1=C(N)Oc2n[nH]c(-c3ccncc3)c2C1c1ccsc1 (stereo not drawn) | -16% | . | -8 | -14% | -6% | -1%
CC1(C)C(/C=C/C=C/C=C/C=C2\N(CCCCS(=O)(=O)O)c3ccc4ccccc4c3C2(C)C)=[N+](CCCCS(=O)(=O)[O-])c2ccc3ccccc3c21 | 7.1µM* | -90* | -65* | 22µM* | 13µM* | .
Cc1cc(Nc2ccc(F)cc2)nc(-n2nc(C)cc2C)n1 | -16% | . | 0 | -10%[60.1 µM] | -4% | 31%
O=C(NN=C1CCCC1)c1cc(O)cc(O)c1 | 50µM* | -79* | 3 | ? | 35µM* | 20µM*
O=C(CSc1nnc2[nH]c(=O)cc(-c3ccccc3)n12)Nc1ccccc1C(F)(F)F | 2% | . | -1 | -9%[60.1 µM] | 7% | 5%
O=C(Nc1c(C(=O)c2ccc(Cl)cc2)oc2ccccc12)c1cc(=O)c2ccccc2o1 | -20% | . | -1 | 15% | 5% | 1%
CCOc1ccc(-n2c(SC(C)C(=O)OC)nc3c([nH]c4ccccc43)c2=O)cc1 (stereo not drawn) | -9% | . | 1 | -5%[60.1 µM] | -9% | 5%
SMILES | POLH inh | PI5P4K alpha inh | PI4K2A inh | POLK inh | Pol iota inh | Pol beta inh
O=C1/C(=C\c2ccco2)NC(=S)N1c1ccccc1 | ? | ? | -13 | ? | ? | 6%
COc1ccc(-c2ccccc2C2C3C=CCCC3(C)C(=O)N2Cc2ccccc2)cc1 (stereo not drawn) | . | . | . | -1% | -4% | .
CCC(CC)NC(=O)O[C@H]1CC[C@@]23CCCN2C(=O)CCC[C@H]3C1 | . | . | 2 | . | . | .
C=CC(=O)N1CCC[C@@H](n2nc(-c3ccc(Oc4ccccc4)cc3)c3c(N)ncnc32)C1 | . | . | . | -2%[229 µM] | 7%[229 µM] | .
O=C(N/N=C\c1cc(Br)c(Br)o1)c1cncc(Br)c1 | 0% | -23 | -2 | -1% | 14% | 0%
CNc1oc(Cc2ccccc2)nc1S(=O)(=O)c1ccccc1 | 2% | -85* | -17 | -12% | 4% | 1%
O=C(NCCCN1CCCCCC1)c1cc2c(=O)oc3ccccc3c2s1 | -6% | -5 | -1 | -40% | 50µM* | -11%
Cc1noc(NS(=O)(=O)c2ccc(NC(=O)c3ccc(N4C(=O)c5ccccc5C4=O)cc3)cc2)c1C | 79µM* | -2 | -23 | ? | ? | 35µM*
COc1cc(/C=C2\SC(N)=NC2=O)cc(Br)c1O | 0% | -71* | 3 | -40% | -17% | ?
Cn1c(SCC(=O)Nc2ccc(Br)cn2)nnc1C1CC1 | 79µM* | -22 | 3 | -42% | ? | ?
O=C(N/N=C/c1ccc([N+](=O)[O-])cc1)c1cccs1 | ? | -4 | 5 | ? | 71µM* | 32µM*
COc1ccc(C)cc1-n1nnnc1SCC(=O)NC(=O)NCc1ccco1 | 89µM* | . | -10 | ? | 28µM* | 14µM*
O=C(NCc1cccnc1)c1ccc(-c2cc3ccccc3oc2=O)cc1 | -7% | -10 | 5 | -19% | 79µM* | ?
CCOC(=O)c1ccccc1NC(=O)Cn1ncc2c([nH]c3ccccc32)c1=O | -1% | . | -12 | -2% | 7% | 1%
O=S(=O)(O)c1ccc(N=Nc2ccccc2)cc1 | -10% | -15 | ? | -6% | 4% | ?
Cc1cc(/C=N/NC(=O)C(O)(c2ccccc2)c2ccccc2)c(C)n1-c1ccc(C(=O)O)cc1 | 79µM* | -16 | -8 | -22% | ? | ?
